Compound activity (PubChem)
The list is not random: actives were taken first. Their share in the collection is about 2.4%.
Pol iota inh: DNA polymerase iota (human) inhibition; Potency, µM (highest dose often 115 µM), usual class: inhibitors; AID 588590; actives 1% (n = 390,000); Pol iota fluorescent replication assay, 10 min; Q9UNA4
Target sequence (Q9UNA4 whole entry, looked up): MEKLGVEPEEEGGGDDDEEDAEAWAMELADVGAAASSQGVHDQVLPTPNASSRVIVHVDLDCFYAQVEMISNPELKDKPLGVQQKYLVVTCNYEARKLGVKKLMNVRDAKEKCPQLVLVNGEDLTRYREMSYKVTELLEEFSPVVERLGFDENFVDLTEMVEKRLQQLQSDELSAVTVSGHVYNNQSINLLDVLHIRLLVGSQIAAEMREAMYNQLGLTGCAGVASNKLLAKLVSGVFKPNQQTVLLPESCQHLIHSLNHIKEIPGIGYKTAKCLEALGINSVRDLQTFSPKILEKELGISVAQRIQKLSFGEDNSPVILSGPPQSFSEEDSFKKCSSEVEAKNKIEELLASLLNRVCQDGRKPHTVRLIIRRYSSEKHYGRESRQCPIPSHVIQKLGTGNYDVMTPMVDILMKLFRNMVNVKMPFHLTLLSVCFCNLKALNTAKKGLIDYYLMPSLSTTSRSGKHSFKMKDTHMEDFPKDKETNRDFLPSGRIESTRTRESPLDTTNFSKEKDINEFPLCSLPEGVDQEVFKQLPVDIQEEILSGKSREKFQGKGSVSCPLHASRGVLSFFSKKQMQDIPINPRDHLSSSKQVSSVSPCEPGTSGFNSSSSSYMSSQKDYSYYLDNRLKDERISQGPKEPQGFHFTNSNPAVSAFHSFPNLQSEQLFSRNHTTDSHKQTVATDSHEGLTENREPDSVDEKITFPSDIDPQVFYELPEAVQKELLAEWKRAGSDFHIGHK
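Fluorescent replication assay read twice, at 0 min and 10 min after adding 50 nM (final) substrate. Enzyme (10 nM) and compounds were first incubated 15 min at room temperature; enzyme-free buffer wells were negative controls.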
Pol kappa inh: inhibitors of human DNA polymerase kappa | Q9UBT6 | purified Pol kappa, fluorescent DNA synthesis assay, 10 min | Potency, µM (top dose mostly 107 µM), hits mostly inhibitors | actives 0.53% (n = 400,000) | AID 588579
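10 nM Pol kappa was preincubated with compounds for 15 min at room temperature. Reaction started with 50 nM (final) substrate. Fluorescence read kinetically at 0 and 10 min.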
TDP1 inh: blocks human tyrosyl-DNA phosphodiesterase 1 | recombinant TDP1, AlphaScreen DNA substrate cleavage | Potency, µM (titrated, usually from 130 µM), actives largely listed as inhibitors | actives 0.28% (n = 350,000); also: nearly all actives have a fitted effect of over 40% in size
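Here, a 5' biotin and 3' phosphotyrosine-FITC DNA oligonucleotide reports Tdp1 activity: intact substrate bridges AlphaScreen beads, while cleavage leaves a 3' phosphate and drops signal. All incubations at room temperature.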
Pol beta inh-1: DNA polymerase beta (human) inhibition; P06746; Pol beta primer extension/strand displacement, fluorescence kinetic; Potency, µM (highest dose often 114 µM), usual class: inhibitors; actives 1.3% (n = 340,000); AID 485314
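Homogeneous kinetic assay of primer extension and strand displacement by 10 nM Pol beta, preincubated 15 min at room temperature with compound before 50 nM substrate (final) was added. Read at 0 and 10 min; four-parameter Hill fit.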
Pol eta inh: inhibitors of human DNA polymerase eta; Q9Y253; recombinant Pol eta, fluorescent DNA replication assay; Potency, µM (series often up to 114 µM), usual class: inhibitors; actives 1.2% (n = 390,000); AID 588591
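Pol eta (10 nM) was preincubated with compounds for 15 min at room temperature, after which fluorescent replication substrate (50 nM final) was added to start the reaction. Fluorescence was read kinetically at 0 and 10 min.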
FEN1 inhibitor: human FEN1 inhibition | Potency, µM (top dose mostly 114 µM), hits mostly inhibitors | P39748 | Recombinant FEN1 flap cleavage, fluorescence, 15 min | AID 588795 | actives 0.35% (n = 390,000); also: nearly all actives have a fitted effect of over 65% in size
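Steps: FEN1 (10 nM) dispensed; compound added by pin tool; 15 min at room temperature; substrate added to 50 nM final; reads at 0 min and 15 min; data normalized and fitted (four-parameter Hill).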
Pol beta inh-2: Inhibitors of human DNA polymerase beta, hit validation; shares compounds with Pol beta inh-1; Potency, µM, actives largely listed as inhibitors; Pol beta primer extension/strand displacement, fluorescence kinetic; actives 87% (n = 250); calls by dose curve
Klenow counter: counter-screen for DNA polymerase beta inhibitors: Klenow fragment inhibition. Klenow exo- polymerase counter-screen, fluorescent DNA substrate. activity change, negative = inhibition, % at 57.1 µM. shares compounds with Pol beta inh-1. 250 tested, under 10 active
HIV RT counter: counter-screen for DNA polymerase beta inhibitors: HIV-1 RT inhibition. shares compounds with Pol beta inh-1. HIV-1 RT polymerase activity, counter-screen. activity % (negative = inhibition, positive = activation), % at 57.1 µM. 250 tested, under 10 active. AID 540301
POLB inh gel: DNA polymerase beta inhibition, radiolabeled validation | shares compounds with Pol beta inh-1 | radiolabeled primer extension gel assay, phosphorimager | inhibition, % at 10 µM | actives 91% (n = 110);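 active = inhibition at 10 µM of 30% or more; inconclusive = no clear call, values can overlap the other calls; inactive = inhibition at 10 µM under 30%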
Hits are given with their value; . = inactive; ? = inconclusive; / = not tested or not shown; [ ] = another dose, or the depositor's remark. Unless noted, calls follow the shape of the dose curve; as a rule, active = well fitted curve in the direction sought with a large enough effect; inconclusive = small, poorly fitted or top-dose-only effect, or another doubt; inactive = no such curve, though single readings can be large; an effect the other way counts as inactive or inconclusive.

SMILES	Pol iota inh	Pol kappa inh	TDP1 inh	Pol beta inh-1	Pol eta inh	FEN1 inhibitor	Pol beta inh-2	Klenow counter	HIV RT counter	others
O=[N+]([O-])c1ccc(Nc2nc(NCCN3CCOCC3)nc(Nc3ccc(I)cc3)n2)cc1	.	.	/	/	/	.	/	/	/
N#Cc1c2nc3ccccc3nc2n2cc(NC(=O)c3ccc(F)cc3)ccc12	?	?	.	6.31µM	35.5µM	?	10	.	.
Cc1sc(NC(=O)c2sc3nc4c(C)cccc4cc3c2N)c(C#N)c1C	?	.	.	5.01µM	2.82µM	.	8.91	.	.
COc1ccc(Cc2nnc(NC(=O)Cc3cccs3)s2)cc1OC	?	79.4µM	/	8.91µM	6.31µM	.	?	.	.
Clc1ccc2c(ccc[n+]2CCC2CCCCC2)c1	?	.	/	/	/	.	/	/	/
CCCCCn1c(N)c(-c2nc3ccccc3o2)c2c([N+](=O)[O-])nn(C)c(=O)c21	.	.	.	1.41µM	?	.	11.2	.	.
COc1ccc(CNCCc2ccc([N+](=O)[O-])cc2)c(OC)c1OC	.	.	/	.	.	.	/	/	/
COc1ccc(NC(=O)COC(=O)c2c3c(nc4ccccc24)CCCC3)cc1	.	.	.	.	.	.	/	/	/
COC(=O)c1nc(Nc2cc(F)cc(F)c2)nc(NC2CCCC2)n1	/	/	.	/	/	/	/	/	/
COc1ccc(OCC(=O)OCCN2C(=O)c3ccccc3C2=O)cc1	.	.	/	20µM	.	.	31.6	.	.	POLB inh gel=84.5
COCC(=O)N1CCC[C@@]2(CCN(C(=O)Nc3ccccc3)C2)C1	/	.	/	/	/	/	/	/	/
O=C(Nc1cccc(S(=O)(=O)NC2=NCCCCC2)c1)c1cc(-c2ccco2)nc2ccccc12	14.1µM	79.4µM	/	7.94µM	?	.	11.2	.	.
O=C(O)CCC(=O)N1CCc2cc(S(=O)(=O)N3CCCCC3)ccc21	.	.	.	.	.	.	/	/	/
Cc1ccc(C(=O)NNC(=O)Cc2ccccc2)cc1	.	.	.	.	.	.	/	/	/
COc1ccc(C2Nc3ccccc3C(=O)N2Cc2ccccc2C)cc1COc1ccc(NC(C)=O)cc1 (stereo not given)	/	/	.	/	/	/	/	/	/
COc1cc2nc(Cl)nc(NC(C)C)c2cc1OC	.	.	/	/	/	.	/	/	/
C=CCn1c(SCc2cc(=O)n3ccsc3n2)nnc1C1CCCCC1	25.1µM	?	.	20µM	79.4µM	.	?	.	.	POLB inh gel=87.3
COc1ccccc1Nc1nc(NCCO)c2ccccc2n1	/	/	.	.	/	/	/	/	/
O=C(Cc1cccs1)Nc1nnc(SCc2cccc3ccccc23)s1	22.4µM	50.1µM	.	8.91µM	?	.	28.2	.	.	POLB inh gel=71.0
COc1cc(N(C)C)c(OC)cc1C=C1C=CC=C1	.	.	/	/	/	.	/	/	/
O=C(O)c1ccc(-c2ccc(-c3ccccc3)cc2)s1	/	/	.	15.8µM	/	/	20	.	.
Cc1cc2[nH]c(=O)c(=O)[nH]c2cc1S(=O)(=O)N1CCN(c2cccc(C)c2C)CC1	?	?	.	11.2µM	?	.	28.2	.	.	POLB inh gel=73.2
O=C(Nc1cc(S(=O)(=O)Nc2ccc(Cl)cc2)ccc1O)c1ccc(S(=O)(=O)N2CCCCCC2)cc1	?	.	.	5.62µM	?	.	22.4	.	.	POLB inh gel=67.5
COc1cccc2sc(Nc3nnc(-c4ccc(F)cc4)o3)nc12	.	.	.	12.6µM	50.1µM	.	35.5	.	.	POLB inh gel=85.0
CCn1c(=O)cc(SCC(=O)N2CCN(c3cc(C)ccc3C)CC2)c2ccccc21	.	.	.	.	.	.	/	/	/
